Screening data as filed in PubChem.
BAZ2B inh: inhibitors of human BAZ2B bromodomain. Q9UIF8. AlphaScreen BAZ2B-H3K14Ac peptide displacement. Potency, µM (series often up to 114 µM), without a hit: top-dose activity change, negative = inhibition, hits mostly inhibitors. 360,000 tested, 4.4% active; note: % is set by controls: 0 for no effect and ±100 for the full control effect; nearly all actives have a fitted effect of over 60% in size
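BAZ2B (50 nM) with biotin-H3(5-23)K14Ac peptide (50 nM) in PBS pH 7.4, 0.01% Tween-20, preformed 30 min, then compound 30 min at room temperature; top concentration 110uM. AlphaScreen streptavidin donor/nickel chelate acceptor beads (10 ug/mL final), 20 min dark, signal read.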
JMJD2A Tudor: inhibitors of human JMJD2A Tudor domain. O75164. AlphaScreen JMJD2A-Tudor / H3K4me3 peptide binding. Potency, µM (series often up to 114 µM), for the others: top-dose activity change, negative = inhibition, most hits filed as inhibitors. 390,000 tested, 4.4% active. AID 504339; note: % is set by controls: 0 for no effect and ±100 for the full control effect; nearly all actives have a fitted effect of over 50% in size
L3MBTL1 block: blocks human L3MBTL1. 230,000 tested, 0.66% active. AlphaScreen L3MBTL1–H3K9me1 peptide binding. AID 485360. Potency, µM (highest dose often 57.1 µM), for inactives: top-dose activity, negative = inhibition, usual class: inhibitors. Q9Y468; note: % is set by controls: 0 for no effect and ±100 for the full control effect; nearly all actives have a fitted effect of over 60% in size
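L3MBTL1 (50 nM) pre-complexed 30 min with biotinylated H3(1-15)K9me1 peptide (75 nM), then compounds added for 30 min at room temperature; AlphaScreen streptavidin donor/nickel chelate acceptor beads (10 ug/mL final) read after 30 min dark incubation.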
HP1b binding inh: blocks HP1-beta chromodomain binding to methylated histone tails | P83916 | AlphaScreen HP1-beta / biotin-H3K9me3 peptide binding | Potency, µM (titrated, usually from 114 µM), inactives show at the top dose activity change, negative = inhibition, usual class: inhibitors | 390,000 tested, 0.56% active; note: nearly all actives have a fitted effect of over 70% in size
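HP1-beta protein (50 nM final) preincubated 30 min at room temperature with biotinylated H3(1-18)K9me3 peptide (50 nM) in PBS pH 7.4, 0.01% Tween-20, then compound added for 30 min. AlphaScreen streptavidin donor/nickel chelate acceptor beads (10 ug/mL final), 30 min dark, luminescence read.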
G9a block: G9a (human) methyltransferase inhibition | 350,000 tested, 8.8% active | Potency, µM (series often up to 102 µM), without a hit: top-dose activity, negative = inhibition, actives largely listed as inhibitors | G9a H3K9 monomethylation, AlphaScreen, 2 h | AID 504332 | Q96KQ7; note: % is set by controls: 0 for no effect and ±100 for the full control effect; nearly all actives have a fitted effect of over 75% in size
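Readings reflect AlphaScreen signal from monomethyl-H3K9 antibody detection. HMT at 20 nM; substrate b-H3K9 500 nM; cofactor SAM 20 uM; 2 h RT reaction; compounds tested as titrations in qHTS with 15 min preincubation.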
The depositor's hits bear a star; ? = inconclusive; / = not tested or not shown; [ ] = remark or other dose. This is a sample that favours compounds with a hit; in the whole collection about 11% have one here. Calls come from the whole dose curve; as a rule, active = well fitted inhibition curve with a large enough effect; inconclusive = small, poorly fitted or top-dose-only effect; inactive = no such curve, though single readings can be large or run the other way. Potency is the fitted concentration of half-maximal effect.

SMILES	BAZ2B inh	JMJD2A Tudor	L3MBTL1 block	HP1b binding inh	G9a block
Cc1cc(NS(=O)(=O)c2ccc(NC(=S)NC(=O)c3ccc(F)cc3)cc2)no1	3%	-13%	-1%	-3%	-27%[59 µM]
CC(C)=CCc1c(O)cc2oc(C)cc(=O)c2c1O	/	/	/	/	-36%[2.33 µM]
COCCn1c(C)cc(/C=C(\C#N)C(=O)OCC(=O)Nc2ccc(S(N)(=O)=O)cc2)c1C	2%	-4%	-5%	27%	40µM*
Cc1ccc(C)c(OCC(=O)Nc2c(C)n(C)n(-c3ccccc3)c2=O)c1	1%	-15%	5%	24%	1%[12.7 µM]
CC1CN(CCOc2ccc([N+](=O)[O-])cc2)CC(C)O1 (centres undefined)	?	6.3µM*	7%	?	2.5µM*
Cc1ccc(Cl)cc1N1CCN(C(=O)c2cccn2-c2nnc(N3CCCC3)s2)CC1	-31%	-19%	/	11%	-28%[59 µM]
Cc1ccc(CN(Cc2cccn2-c2nnc(N3CCCC3=O)s2)C(=O)Nc2ccccc2Cl)cc1	-17%	-28%	/	25%	-27%[59 µM]
O=C(NN1CCCCC1)c1cnn2c(C(F)F)cc(-c3ccccc3)nc12	-17%	-13%	2%[11.4 µM]	33%	-32%
CCOC(=O)c1[nH]c(=S)n(Cc2ccccc2)c1C(=O)OCC	/	3.2µM*	/	?	/
O=S(=O)(c1ccccc1)c1nc(-c2ccccc2)oc1N1CCCCC1	?	?	/	-14%	22µM*
COc1cc(C(=O)NNC(=S)NC(=O)c2ccc3c(c2)OCO3)cc(OC)c1OC	-4%	-23%	/	1%	13µM*
Cc1ccc(-n2c(-c3nn(C)cc3Cl)n[nH]c2=S)cc1	2%	8.9µM*	-6%	27%	3.2µM*
COc1ccc(/C=C/c2nc(C#N)c(N3CCC(C(N)=O)CC3)o2)cc1OC	-17%	-7%	/	64%	5%[59 µM]
COc1cccc(NC(=O)CSc2nc(O)c(C)c(=O)n2-c2ccc(C)cc2)c1	-20%	79µM*	/	0%	-3%
NC(=O)c1cc([N+](=O)[O-])ccc1Nc1ccccc1	4%	-24%	1%	18%	10%[2.33 µM]
Cc1cc(C)c2nc3s/c(=C/c4ccccc4)c(=O)n3c2c1	3%	/	/	/	1.3µM*
CC1=C(/C=C/C(C)=C/C=C/C(C)=C\C(=O)O)C(C)(C)CCC1	/	-29%	/	28%	12%[12.7 µM]
CC(=O)NC(CC(=O)Nc1cccc(S(=O)(=O)N2CCOCC2)c1)c1ccccc1 (centres undefined)	5%	-16%	-3%	-15%	6%
O=c1cc(O)c2sc(Nc3ccc(F)c(Cl)c3)nc2[nH]1	-32%	-14%	/	5%	28µM*
Cc1cc(-c2ccccc2)c(C#N)c(=S)[nH]1	-9%	6.3µM*	2%	79µM*	1.3µM*
Cc1c(C(=O)Nc2cccc(F)c2)oc2c1-c1nn(Cc3c(F)cccc3Cl)cc1CC2	33%	-18%	/	65%	18%[59 µM]
CCOC(=O)c1c(S(=O)(=O)NCC(=O)N2CCN(c3cccc(Cl)c3)CC2)c(C)n(C)c1C	-21%	-35%	/	14%	-27%[59 µM]
CC(C)C(NS(=O)(=O)c1ccc2c(c1)oc(=O)n2C)C(=O)NCCc1ccc(Cl)cc1 (centres undefined)	6%[57.1 µM]	9%	/	39%	7%[59 µM]
NNC(=O)c1cncn1-c1ccc(F)cc1	50µM*	?	-1%	57%	0%
C=CCn1c(O)c(N=NC(=S)Nc2ccc(OC)c(Cl)c2)c2ccccc21	7.9µM*	?	-24%	?	35µM*
SMILES	BAZ2B inh	JMJD2A Tudor	L3MBTL1 block	HP1b binding inh	G9a block
COc1ccc(F)cc1Cn1nc(C(=O)O)c2ccccc2c1=O	5%	-9%	/	19%	-3%
Cc1cc(C(=O)CSc2ncccn2)c(C)n1Cc1ccco1	8%	-11%	-1%	48%	45µM*
O=S1(=O)C2CC3C=CC2(CN1Cc1ccccc1)O3 (centres undefined)	/	-15%	/	44%	/
Cc1ccc(N(CC(=O)NCc2ccc(F)cc2)C(=O)CCC(=O)Nc2ccccn2)cc1C	3%	79µM*	/	10%	15%[59 µM]
COc1ccc(CNC(=O)c2ccccc2SCC(=O)N2CCCC2)cc1OC	-5%	-10%	-12%	25%	45µM*
CC(C)OCCCn1c(-c2ccc(Br)cc2)c[nH]c1=S	?	?	-24%	-29%	3.5µM*
Cc1ccccc1NC(=O)COC(=O)c1ccccc1SCC(=O)N1CCCC1	0%	1%	/	32%	?
COc1ccc(Cl)cc1NC(=O)CSc1nc2c(oc3ccccc32)c(=O)n1Cc1ccco1	1%	-5%	/	16%	-20%[59 µM]
Cc1ccc(CNC(=O)C2CCN(S(=O)(=O)c3c(C)noc3/C=C/c3ccccc3F)CC2)o1	-2%	1%	/	15%[57 µM]	7%[59 µM]
CCCC1C(c2ccco2)NC(c2ccco2)CC1(C)O (centres undefined)	/	3.5µM*	0%	?	6.3µM*
O=C(CN(C(=O)CCC(=O)Nc1nccs1)c1ccc2c(c1)OCO2)NCc1ccccc1	-6%	-1%	/	14%	11%
COc1cccc(/C=C2/C(=O)NN(c3ccccc3)C2=O)c1	?	-19%	/	-8%	40µM*
CCN(CC)C(=O)c1sc(N)c(C(=O)OC(C)C)c1C	6%	-23%	19%[11.4 µM]	-12%	11µM*
COc1cc(C2CC(=O)Nc3cc4c(cc32)OCCO4)cc(OC)c1O (centres undefined)	-13%	-25%	/	19%	?
CC(C)CN(C(=O)COc1ccc([N+](=O)[O-])cc1)c1c(N)n(CC(C)C)c(=O)[nH]c1=O	14%	-23%	-6%	71%	?
Cc1ccsc1CCN1C(=O)N(c2ccc(F)cc2)C(=O)C1CC(=O)Nc1ccccc1 (centres undefined)	-16%	-22%	/	29%	4%[59 µM]
Cc1cc(C)nc(-n2nc(C)c3c2N(Cc2ccccc2C)C(=O)CC3c2ccc(Cl)cc2)n1 (centres undefined)	-21%	-30%	/	10%	-37%[59 µM]
CCN1CCN(C(=S)NC(=O)c2cccs2)CC1	?	8.9µM*	/	-17%	50µM*
Cc1cc(C)c(Nc2cc(S(=O)(=O)O)c(N)c3c2C(=O)c2ccccc2C3=O)c(C)c1	5.6µM*	7.9µM*	16µM*	?	2.8µM*
O=C(/C=C/c1ccccc1)N1CCOCC1	-4%	1%	/	32%	11%[12.7 µM]
Cc1ccc(C2NCCS2)cc1 (centres undefined)	0%	-12%	/	28%	45µM*
CCOC(=O)C1CCN(C(=O)c2cc3cc4ccc(C)cc4nc3o2)CC1	-9%	-13%	/	39%	79µM*
COC(=O)c1ccc(OCC2c3cc(OC)c(OC)cc3CCN2C(=O)Cc2ccc(OC)cc2)cc1 (centres undefined)	-21%	-28%	/	51%	?
Cc1ccc(N2CCN(C(=O)CCS(=O)(=O)c3cc4c(cc3Cl)NC(=O)CO4)CC2)c(C)c1	-15%	-13%	/	30%	-27%[59 µM]
